Measured values reported in PubChem BioAssay AID1159580 (chemical genetic matrix, 2015).
Several values for one entry are separate records, joined by “and”; a condition that tells them apart may be missing. Equal values may be shown once. Among all 5,500 compounds or so, about 2,000 (36%) were called active. Another 18% or so got no clear call; they are omitted. No stated cut-off is given here; in the data, active means normalized growth mostly below about 0.91 (no sharp cut-off); inconclusive means no clear call, values can overlap the other calls; inactive means mostly above about 0.92. The list shows a part of the results.

Test: chemical genetic growth profiling, strain panel (AID 1159580);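 further: tested at 20 µM; growth read once vehicle control cultures reached saturation at 30 °C; 1 = growth at the plate median or of vehicle wells; lower values mean less growth of the strain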
Details: S. cerevisiae deletion strains, growth OD

Measured: normalized growth

Cc1oncc1C(=O)Nc1ccc(C(F)(F)F)cc1
inactive: locus YJL168C, strain set2, hits give low values 0.993 | locus YJL187C, strain SWE1 (second series), hits give low values 1.01 | locus YJR043C, strain POL32, hits give low values 1.05 | locus YKL009W, strain mrt4, hits give low values 0.997 | locus YKL068W, hits give low values 0.998 | locus YKL085W, strain MDH1 (second series), hits give low values 0.999 | locus YKL085W, strain MDH1, hits give low values 0.999 | locus YKL160W, strain elf1, hits give low values 0.96 | locus YKR001C, strain vps1, hits give low values 0.997 | locus YKR026C, strain gcn3, hits give low values 0.98 | locus YKR091W, strain srl3, hits give low values 0.995 | locus YLL001W, strain dnm1, hits give low values 0.954 | locus YLL026W, hits give low values 0.966 | locus YLL041C, strain sdh2, hits give low values 0.958 | locus YLR039C, strain RIC1, hits give low values 0.984 | locus YLR058C, strain SHM2, hits give low values 1.02 | locus YLR102C, strain apc9, hits give low values 0.983 | locus YLR221C, strain rsa3, hits give low values 0.962 | locus YLR258W, strain gsy2, hits give low values 0.947 | locus YLR262C, strain YPT6 (second series), hits give low values 1.03 | locus YLR262C, strain YPT6, hits give low values 1.01 | locus YLR268W, strain sec22, hits give low values 0.992 | locus YLR320W, strain mms22, hits give low values 0.889 | locus YLR330W, strain CHS5, hits give low values 1.02 | locus YLR342W, strain FKS1 (second series), hits give low values 1.04 | locus YLR342W, strain FKS1, hits give low values 0.952 | locus YLR357W, strain rsc2, hits give low values 0.947 | locus YLR370C, strain arc18, hits give low values 1.01 | locus YLR371W, strain rom2, hits give low values 0.982 | locus YLR384C, strain iki3, hits give low values 1 | locus YLR418C, strain cdc73, hits give low values 0.981 | locus YML016C, strain PPZ1, hits give low values 1.03 | locus YML032C, strain rad52, hits give low values 0.989 | locus YML120C, strain ndi1, hits give low values 0.979 | locus YML124C, strain tub3, hits give low values 0.988 | locus YMR058W, strain fet3, hits give low values 0.937 | locus YMR078C, strain ctf18, hits give low values 1 | locus YMR125W, strain sto1, hits give low values 0.984 | locus YMR129W, hits give low values 0.978 | locus YMR223W, strain ubp8, hits give low values 0.998 | locus YMR231W, strain pep5, hits give low values 1.01 | locus YMR263W, strain SAP30, hits give low values 1.02 | locus YMR307W, strain GAS1, hits give low values 1.16 and 0.976 | locus YNL067W, strain RPL9B, hits give low values 1 | locus YNL128W, strain TEP1, hits give low values 1.02 and 0.958 | locus YNL175C, strain NOP13, hits give low values 0.934 | locus YNL197C, strain WHI3, hits give low values 0.946 | locus YNL209W, strain ssb2, hits give low values 0.99 | locus YNL224C, strain SQS1, hits give low values 0.94 | locus YNL233W, strain BNI4, hits give low values 1 | locus YNL248C, strain rpa49, hits give low values 0.99 | locus YNL250W, strain rad50, hits give low values 0.98 | locus YNL271C, strain bni1, hits give low values 0.993 | locus YNL298W, strain CLA4, hits give low values 1.01 | locus YNL307C, strain MCK1, hits give low values 0.991 | locus YNL322C, strain KRE1 (second series), hits give low values 0.973 | locus YNR049C, strain mso1, hits give low values 0.992 | locus YNR052C, strain pop2, hits give low values 0.979 | locus YOL006C, strain TOP1, hits give low values 0.986 | locus YOL012C, strain htz1 1.17 | locus YOL147C, strain pex11, hits give low values 0.993 | locus YOR001W, strain rrp6, hits give low values 0.997 | locus YOR061W, strain CKA2, hits give low values 1.03 | locus YOR069W, strain VPS5, hits give low values 1.02 | locus YOR070C, strain gyp1, hits give low values 0.988 | locus YOR080W, strain dia2, hits give low values 1.01 | locus YOR083W, strain WHI5 (second series), hits give low values 0.891 | locus YOR083W, strain WHI5, hits give low values 0.952 | locus YOR106W, strain vam3, hits give low values 0.955 | locus YOR136W, strain idh2, hits give low values 0.982 | locus YOR144C, strain elg1, hits give low values 0.988 | locus YOR184W, strain ser1, hits give low values 1 | locus YOR265W, strain rbl2, hits give low values 0.979 | locus YOR270C, strain vph1, hits give low values 0.964 | locus YOR290C, strain snf2, hits give low values 0.957 | locus YOR316C, strain cot1, hits give low values 1 | locus YPL051W, strain arl3, hits give low values 0.987 | locus YPL055C, strain LGE1, hits give low values 1.02 | locus YPL078C, strain atp4, hits give low values 0.935 | locus YPL106C, strain sse1, hits give low values 0.972 | locus YPL240C, strain hsp82, hits give low values 0.992 | locus YPL241C, strain CIN2, hits give low values 1.01 and 0.971 | locus YPR119W, strain clb2, hits give low values 0.989 | locus YPR141C, strain kar3, hits give low values 0.991 | locus YPR163C, strain tif3, hits give low values 0.991 | locus YPR167C, strain met16, hits give low values 0.995 | strain wtn01, hits give low values 0.992
active: locus YLR027C, strain aat2, hits give low values 0.919 | locus YMR205C, strain PFK2, hits give low values 0.794 | locus YNL071W, strain lat1, hits give low values 0.858
